# Laboratory results taken from PubChem BioAssay (NCI).
# This is part of a sample that, as a whole, favours compounds with a hit. Of some 83,000 tested, about 20% had one in any assay.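 Activity criterion: percent growth below 10, measured after cells in 96-well plates were exposed to a single compound concentration for 48 hours.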 A number with no mark means an inactive call. Activity calls are given as the source filed them.
# Legend:
# Experiment in all cases: NCI-60 one-dose screen, 48 h (100 = growth as untreated, 0 = no growth, -100 = all killed)
# Details in all cases: 10 µM unless noted
# [1] = system: SK-MEL-2 melanoma
# [2] = system: EKVX NSCLC
# [3] = system: SN12C renal
# [4] = system: UO-31 renal
# [5] = system: TK-10 renal
# [6] = system: ACHN renal
# [7] = system: CAKI-1 renal
# [8] = system: A498 renal
# [9] = system: CCRF-CEM leukemia
# [10] = system: MOLT-4 leukemia
# [11] = system: SR leukemia
# [12] = system: RPMI-8226 leukemia
# [13] = system: OVCAR-8 ovarian
# [14] = system: OVCAR-5 ovarian
# [15] = system: OVCAR-4 ovarian
# [16] = system: SK-OV-3 ovarian
# [17] = system: OVCAR-3 ovarian
# [18] = system: HS 578T breast
# [19] = system: NCI/ADR-RES ovarian
Compound,growth [1],growth [2],growth [3],growth [4],growth [5],growth [6],growth [7],growth [8],growth [9],growth [10],growth [11],growth [12],growth [13],growth [14],growth [15],growth [16],growth [17],growth [18] [%],growth [19]
COc1ccc(C(=O)COc2cccc(/C=C3\COc4ccc5ccccc5c4C3=O)c2)cc1,52.6%,45.4%,68.6%,-29.5% (active),125%,143%,71.9%,88.8%,13.3%,44.4%,35%,2.86% (active),36.9%,98.3%,28.1%,95.7%,64%,88,46.5%
CCOC(=O)c1sc(NC(=O)COc2ccc(/C=C3\CCc4cc(OC)ccc4C3=O)cc2)nc1C,62.3%,90.6%,86.2%,14.5%,115%,103%,76.7%,76.6%,-62.6% (active),7.56% (active),44.3%,42.5%,90.5%,103%,92.6%,122%,105%,94.4,86.6%
C=C(CN1CCc2c([nH]c3ccccc23)C1)c1ccc(C(=O)Nc2ccon2)cc1,75.8%,80.3%,93.8%,30.7%,131%,99%,83.9%,116%,81.2%,77.1%,80.9%,78.4%,78.2%,90.2%,85.5%,61.8%,92.6%,94.4,99.9%
Cc1ccc(S(=O)(=O)NCCN2c3nc4ccccc4cc3Sc3cc4ccccc4nc32)cc1,44.2%,70.3%,66%,-32% (active),84.5%,54.2%,92.5%,149%,93.7%,108%,73.7%,78.7%,34.1%,85.6%,22.9%,53.3%,83.7%,33.4,63.1%
Cc1ccc(OCC(=O)Nc2ccc(Oc3ccccc3)cc2)c([N+](=O)[O-])n1,30.9%,89.5%,68.5%,-38.4% (active),92.2%,101%,84.3%,107%,88%,81.8%,82.6%,50.7%,79%,84.4%,77.4%,71.9%,88.7%,113,43.7%
CCOC(=O)c1sc(NC(=O)COc2cccc(/C=C3\CCc4cc(OC)ccc4C3=O)c2)nc1C,42.6%,82.9%,48.9%,14%,89.3%,85.7%,60.2%,85.8%,-17.2% (active),7.22% (active),-19.4% (active),12.6%,73%,98%,73.2%,99%,38.2%,91.7,47.7%
Nc1ccc(Oc2c(F)c(F)c(Oc3ccc(N)cc3)c(F)c2F)cc1,17.5%,105%,103%,63.6%,101%,93.5%,95.6%,111%,78.2%,79.3%,96.3%,82.9%,101%,83.4%,83.8%,105%,101%,95.4,94%
CC[n+]1c(/C=C/c2ccc(N3CCCC3)cc2)cccc1/C=C/c1ccc(N2CCCC2)cc1,-89.8% (active),-76.4% (active),-79.9% (active),-92.6% (active),-80.5% (active),-96.3% (active),-67.9% (active),-93% (active),-7.16% (active),10.3%,57.2%,-41.1% (active),-87.3% (active),-80.1% (active),-73.8% (active),-95.6% (active),-90.1% (active),,-68.6% (active)
Cc1cc(C)nc(NS(=O)(=O)c2ccc(Nc3nc4nc(SCc5ccccc5)nc(-c5ccc(O)cc5)c4c(=O)[nH]3)cc2)n1,92%,96%,102%,97%,105%,104%,85.9%,90.7%,71.2%,73.8%,85.7%,66.7%,97%,96.2%,104%,94.9%,120%,103,97.3%
O=C(COc1ccc(/C=C2\Oc3ccc4ccccc4c3C2=O)cc1)c1ccc(Cl)cc1,73.8%,103%,98.9%,5.25% (active),114%,107%,98.8%,155%,-26.9% (active),33.8%,26.8%,62.1%,100%,113%,94.6%,104%,127%,91.7,107%
COC(=O)C1CCN(S(=O)(=O)c2ccc(-c3ccccc3)cc2)CC1,8.48% (active),108%,105%,97.1%,122%,110%,99.8%,125%,138%,161%,75.7%,144%,81.6%,106%,103%,98.4%,,117,116%
CCOC1Oc2ccccc2C(=O)/C1=N/c1nccs1 (centres undefined),73.9%,89.3%,76.4%,89.4%,98.8%,84.9%,77.3%,115%,82.4%,79.8%,57.1%,36.3%,114%,99.1%,94.5%,97.7%,64.7%,90.3,87.9%
COc1cc(/C=N/NC(=O)c2ccc(C(F)(F)F)nc2Nc2cc(Cl)ccc2C)cc(OC)c1OC,88.8%,93.6%,93.9%,103%,119%,104%,77.5%,100%,51.5%,61.8%,91.8%,64.7%,99.8%,103%,104%,106%,123%,104,98.3%
Cc1ccc(-c2cc(-c3ccccc3)n(-c3ccccc3)n2)cc1,74.6%,98.6%,107%,79.1%,99.4%,95.3%,94.5%,92.1%,84.9%,81.5%,72.3%,83.8%,105%,95.8%,85.3%,105%,103%,,101%
Cc1cc(Cl)ccc1Nc1nc(C(F)(F)F)ccc1C(=O)N/N=C/c1ccc(Cl)cc1,-20.6% (active),3.77% (active),4.31% (active),-43.3% (active),9.18% (active),-1.46% (active),-23.1% (active),-21.1% (active),-18.8% (active),-20.1% (active),-37.5% (active),-12.7% (active),11.2%,6.57% (active),0.502% (active),-15.4% (active),1.27% (active),,4.33% (active)
COC(=O)c1cc2c(/C=C3/NC(=S)NC3=O)coc2n1C,107%,93.4%,118%,50%,89.9%,95.2%,74.4%,99.6%,85.2%,99.9%,78.3%,75.8%,76.3%,96.7%,112%,68.5%,95.6%,66.3,105%
COc1ccc(CNC(=O)c2c(C)n([O-])c3cc(F)c(F)cc3[n+]2=O)cc1,88.1%,89.2%,95.2%,-32.4% (active),102%,98.7%,152%,95.1%,90.8%,97%,37.5%,86%,88%,99.5%,116%,111%,56%,97.3,108%
